# How the values were obtained:
# Test in all cases: DAPPL (digital affinity profiling via proximity ligation, sequencing); 10 mM Tris-HCl pH 7.5, 50 mM NaCl, 1 mM DTT, 4% glycerol, room temperature, 30 min; GST-TFs on glutathione beads, 16-mer random dsDNA library, 0.1% formaldehyde crosslink after washing; high values mean tight binding
# FEV = molecular target: T1, FEV (Homo sapiens, UniProt Q99581 1-238); details: protein: recombinant; tags: N-terminal GST; dsDNA, one strand shown
# T1 sequence: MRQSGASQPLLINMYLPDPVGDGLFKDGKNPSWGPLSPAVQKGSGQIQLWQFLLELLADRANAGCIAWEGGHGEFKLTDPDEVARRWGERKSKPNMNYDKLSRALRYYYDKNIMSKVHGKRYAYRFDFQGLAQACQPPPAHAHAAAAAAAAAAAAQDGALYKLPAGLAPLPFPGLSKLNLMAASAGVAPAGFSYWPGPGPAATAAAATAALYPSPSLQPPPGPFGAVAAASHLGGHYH
# Method in brief: (§1)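 In yeast, human transcription factors were expressed with a GST fusion, then pulled down on glutathione beads and given DNA barcodes. Pooled with a tag-only sample, they were exposed to 200 nmole of a 16-mer random double-stranded DNA library (Tris/NaCl/DTT/glycerol buffer, room temperature, 30 min), washed, crosslinked with 0.1% formaldehyde, proximity-ligated using BsaI/T4 ligase for 1 h at 37 °C, PCR-amplified and read on an Illumina NextSeq500. Each hexamer's frequency of reads for a factor, divided by the matching frequency for the tag-only sample, gives the binding signal.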
# ETV5 = ETV5 (Homo sapiens, UniProt P41161 1-510); details: protein: recombinant; tags: N-terminal GST; dsDNA, one strand shown
# Method in brief: as §1
# HSF1 = HSF1 (Homo sapiens, UniProt Q00613 1-529); details: protein: recombinant; tags: N-terminal GST; chain copies: 3; dsDNA, one strand shown
# Method in brief: as §1
# SPIC = molecular target: T2, SPIC (Homo sapiens, UniProt Q8N5J4 1-248); details: protein: recombinant; tags: N-terminal GST; dsDNA, one strand shown
# T2 sequence: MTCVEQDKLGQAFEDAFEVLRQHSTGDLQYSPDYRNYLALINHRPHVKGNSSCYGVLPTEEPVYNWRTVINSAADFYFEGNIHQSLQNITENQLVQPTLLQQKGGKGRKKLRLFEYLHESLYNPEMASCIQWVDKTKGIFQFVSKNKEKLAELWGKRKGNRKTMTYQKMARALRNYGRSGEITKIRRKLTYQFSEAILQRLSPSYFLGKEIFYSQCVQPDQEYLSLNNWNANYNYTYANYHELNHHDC
# Method in brief: as §1
# ELF4 = ELF4 (Homo sapiens, UniProt Q99607 1-663); details: protein: recombinant; tags: N-terminal GST; dsDNA, one strand shown
# Method in brief: as §1
# ELK4 = molecular target: T3, ELK4 (Homo sapiens, UniProt P28324-2 1-405); details: protein: recombinant; tags: N-terminal GST; dsDNA, one strand shown
# T3 sequence: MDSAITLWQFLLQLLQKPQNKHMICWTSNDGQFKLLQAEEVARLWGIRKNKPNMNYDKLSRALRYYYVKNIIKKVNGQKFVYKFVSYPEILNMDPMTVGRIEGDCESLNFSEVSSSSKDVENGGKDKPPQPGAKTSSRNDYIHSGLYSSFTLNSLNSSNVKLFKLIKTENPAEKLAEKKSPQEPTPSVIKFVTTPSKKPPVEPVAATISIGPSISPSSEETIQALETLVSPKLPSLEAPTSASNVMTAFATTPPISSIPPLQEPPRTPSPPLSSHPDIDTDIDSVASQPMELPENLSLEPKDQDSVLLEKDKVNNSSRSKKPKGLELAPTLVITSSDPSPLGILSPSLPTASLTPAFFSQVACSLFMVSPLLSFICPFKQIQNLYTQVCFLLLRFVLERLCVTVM
# Method in brief: as §1
# ETV2 = molecular target: T4, ETV2 (Homo sapiens, UniProt O00321 1-342); details: protein: recombinant; tags: N-terminal GST; dsDNA, one strand shown
# T4 sequence: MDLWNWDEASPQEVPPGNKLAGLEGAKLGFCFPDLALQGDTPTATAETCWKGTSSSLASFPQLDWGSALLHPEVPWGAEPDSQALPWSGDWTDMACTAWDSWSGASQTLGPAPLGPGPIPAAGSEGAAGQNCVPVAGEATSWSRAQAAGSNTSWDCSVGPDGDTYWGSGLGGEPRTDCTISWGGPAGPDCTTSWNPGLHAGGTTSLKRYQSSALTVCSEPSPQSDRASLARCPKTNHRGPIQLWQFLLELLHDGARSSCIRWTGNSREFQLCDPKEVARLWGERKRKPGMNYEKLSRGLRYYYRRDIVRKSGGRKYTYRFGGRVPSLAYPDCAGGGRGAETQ
# Method in brief: as §1
# ELF3 = molecular target: T5, ELF3 (Homo sapiens, UniProt P78545 1-371); details: protein: recombinant; tags: N-terminal GST; dsDNA, one strand shown
# T5 sequence: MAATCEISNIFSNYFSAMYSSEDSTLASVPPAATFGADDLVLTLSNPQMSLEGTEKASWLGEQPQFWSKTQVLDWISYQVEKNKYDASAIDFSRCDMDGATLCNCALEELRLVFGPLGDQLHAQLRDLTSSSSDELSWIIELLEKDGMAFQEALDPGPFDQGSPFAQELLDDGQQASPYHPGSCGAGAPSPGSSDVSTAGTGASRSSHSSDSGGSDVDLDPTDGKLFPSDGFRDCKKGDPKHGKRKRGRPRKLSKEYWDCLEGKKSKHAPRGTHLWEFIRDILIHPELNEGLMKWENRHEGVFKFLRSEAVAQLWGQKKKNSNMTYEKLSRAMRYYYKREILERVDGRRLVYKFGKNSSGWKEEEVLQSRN
# Method in brief: as §1
# CRX = CRX (Homo sapiens, UniProt O43186 1-299); details: protein: recombinant; tags: N-terminal GST; dsDNA, one strand shown
# Method in brief: as §1
# ETV1 = ETV1 (Homo sapiens, UniProt P50549 1-477); details: protein: recombinant; tags: N-terminal GST; dsDNA, one strand shown
# Method in brief: as §1
# ERF = molecular target: T6, ERF (Homo sapiens, UniProt P50548 1-548); details: protein: recombinant; tags: N-terminal GST; dsDNA, one strand shown
# T6 sequence: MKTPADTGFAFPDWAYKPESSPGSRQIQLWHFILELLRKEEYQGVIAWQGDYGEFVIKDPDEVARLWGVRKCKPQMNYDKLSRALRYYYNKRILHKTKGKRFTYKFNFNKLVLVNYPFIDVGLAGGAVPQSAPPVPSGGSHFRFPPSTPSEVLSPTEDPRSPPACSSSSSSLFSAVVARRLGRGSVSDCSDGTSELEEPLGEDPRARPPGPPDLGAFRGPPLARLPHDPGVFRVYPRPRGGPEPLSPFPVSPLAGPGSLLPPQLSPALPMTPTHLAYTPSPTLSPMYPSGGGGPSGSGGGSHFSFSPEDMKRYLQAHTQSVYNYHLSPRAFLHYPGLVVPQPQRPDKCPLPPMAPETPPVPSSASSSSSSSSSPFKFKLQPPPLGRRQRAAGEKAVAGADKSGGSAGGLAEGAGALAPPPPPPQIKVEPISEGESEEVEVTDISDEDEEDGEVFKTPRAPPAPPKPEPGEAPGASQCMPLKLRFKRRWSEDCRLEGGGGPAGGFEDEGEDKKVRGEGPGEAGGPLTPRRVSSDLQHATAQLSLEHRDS
# Method in brief: as §1
# ETV3L = molecular target: T7, ETV3L (Homo sapiens, UniProt Q6ZN32 1-361); details: protein: recombinant; tags: N-terminal GST; dsDNA, one strand shown
# T7 sequence: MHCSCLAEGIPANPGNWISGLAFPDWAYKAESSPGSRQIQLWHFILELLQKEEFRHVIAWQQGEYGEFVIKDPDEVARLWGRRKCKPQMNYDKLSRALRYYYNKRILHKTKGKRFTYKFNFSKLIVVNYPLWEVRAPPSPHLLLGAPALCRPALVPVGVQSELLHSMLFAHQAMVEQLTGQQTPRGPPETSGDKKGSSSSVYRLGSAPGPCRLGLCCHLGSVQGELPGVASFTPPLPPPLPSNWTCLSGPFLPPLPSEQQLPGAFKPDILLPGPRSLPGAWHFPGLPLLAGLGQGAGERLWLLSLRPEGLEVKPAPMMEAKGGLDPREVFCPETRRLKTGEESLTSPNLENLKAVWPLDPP
# Method in brief: as §1
# ETS2 = molecular target: T8, ETS2 (Homo sapiens, UniProt P15036 1-469); details: protein: recombinant; tags: N-terminal GST; dsDNA, one strand shown
# T8 sequence: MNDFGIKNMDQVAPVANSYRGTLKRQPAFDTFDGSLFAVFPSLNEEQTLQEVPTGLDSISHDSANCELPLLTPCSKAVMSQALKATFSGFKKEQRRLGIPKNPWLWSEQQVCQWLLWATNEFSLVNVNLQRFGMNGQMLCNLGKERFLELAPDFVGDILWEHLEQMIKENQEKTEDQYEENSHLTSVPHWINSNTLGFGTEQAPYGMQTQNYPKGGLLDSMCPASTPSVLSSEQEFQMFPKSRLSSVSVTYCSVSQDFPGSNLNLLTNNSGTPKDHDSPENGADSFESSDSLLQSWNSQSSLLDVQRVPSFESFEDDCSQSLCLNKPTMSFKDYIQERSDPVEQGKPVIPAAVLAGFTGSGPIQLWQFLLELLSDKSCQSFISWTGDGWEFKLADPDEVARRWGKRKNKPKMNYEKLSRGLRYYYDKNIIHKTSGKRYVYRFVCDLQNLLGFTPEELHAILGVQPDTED
# Method in brief: as §1
# SPDEF = molecular target: T9, SPDEF (Homo sapiens, UniProt O95238 1-335); details: protein: recombinant; tags: N-terminal GST; dsDNA, one strand shown
# T9 sequence: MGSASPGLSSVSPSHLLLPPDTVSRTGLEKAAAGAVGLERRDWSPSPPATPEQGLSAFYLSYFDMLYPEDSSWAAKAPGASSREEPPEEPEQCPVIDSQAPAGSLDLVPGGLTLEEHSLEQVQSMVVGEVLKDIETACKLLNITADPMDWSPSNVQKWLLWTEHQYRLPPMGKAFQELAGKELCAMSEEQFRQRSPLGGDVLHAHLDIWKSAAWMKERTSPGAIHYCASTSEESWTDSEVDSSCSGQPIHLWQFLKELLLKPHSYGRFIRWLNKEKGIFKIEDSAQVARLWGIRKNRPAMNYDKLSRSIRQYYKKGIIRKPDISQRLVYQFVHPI
# Method in brief: as §1
# ETV7 = molecular target: T10, ETV7 (Homo sapiens, UniProt Q9Y603 1-341); details: protein: recombinant; tags: N-terminal GST; dsDNA, one strand shown
# T10 sequence: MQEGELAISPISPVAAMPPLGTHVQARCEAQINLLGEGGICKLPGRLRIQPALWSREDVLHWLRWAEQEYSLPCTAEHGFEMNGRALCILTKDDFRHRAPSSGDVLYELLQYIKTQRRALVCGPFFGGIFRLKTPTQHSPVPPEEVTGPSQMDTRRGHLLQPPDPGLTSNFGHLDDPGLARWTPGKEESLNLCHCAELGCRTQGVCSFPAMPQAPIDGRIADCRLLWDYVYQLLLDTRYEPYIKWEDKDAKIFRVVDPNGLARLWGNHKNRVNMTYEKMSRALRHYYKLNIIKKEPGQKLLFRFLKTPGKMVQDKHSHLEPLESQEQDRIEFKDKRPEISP
# Method in brief: as §1
# ELF5 = molecular target: T11, ELF5 (Homo sapiens, UniProt Q9UKW6-2 1-255); details: protein: recombinant; tags: N-terminal GST; dsDNA, one strand shown
# T11 sequence: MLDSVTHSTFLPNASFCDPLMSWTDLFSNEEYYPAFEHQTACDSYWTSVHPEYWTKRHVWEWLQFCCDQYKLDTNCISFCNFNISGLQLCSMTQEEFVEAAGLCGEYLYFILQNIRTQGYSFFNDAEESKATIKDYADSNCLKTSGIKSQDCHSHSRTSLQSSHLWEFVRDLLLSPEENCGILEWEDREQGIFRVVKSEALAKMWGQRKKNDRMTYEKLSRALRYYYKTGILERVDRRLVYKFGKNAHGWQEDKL
# Method in brief: as §1
# ETV3 = molecular target: T12, ETV3 (Homo sapiens, UniProt P41162-2 1-143); details: protein: recombinant; tags: N-terminal GST; dsDNA, one strand shown
# T12 sequence: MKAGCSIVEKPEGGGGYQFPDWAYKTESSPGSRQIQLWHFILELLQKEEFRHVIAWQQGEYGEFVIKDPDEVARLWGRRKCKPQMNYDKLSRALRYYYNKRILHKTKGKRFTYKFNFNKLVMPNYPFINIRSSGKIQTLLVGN
# Method in brief: as §1
# ETV6 = ETV6 (Homo sapiens, UniProt P41212 1-452); details: protein: recombinant; tags: N-terminal GST; dsDNA, one strand shown
# Method in brief: as §1
# HSF1, sequence (Q00613 whole entry): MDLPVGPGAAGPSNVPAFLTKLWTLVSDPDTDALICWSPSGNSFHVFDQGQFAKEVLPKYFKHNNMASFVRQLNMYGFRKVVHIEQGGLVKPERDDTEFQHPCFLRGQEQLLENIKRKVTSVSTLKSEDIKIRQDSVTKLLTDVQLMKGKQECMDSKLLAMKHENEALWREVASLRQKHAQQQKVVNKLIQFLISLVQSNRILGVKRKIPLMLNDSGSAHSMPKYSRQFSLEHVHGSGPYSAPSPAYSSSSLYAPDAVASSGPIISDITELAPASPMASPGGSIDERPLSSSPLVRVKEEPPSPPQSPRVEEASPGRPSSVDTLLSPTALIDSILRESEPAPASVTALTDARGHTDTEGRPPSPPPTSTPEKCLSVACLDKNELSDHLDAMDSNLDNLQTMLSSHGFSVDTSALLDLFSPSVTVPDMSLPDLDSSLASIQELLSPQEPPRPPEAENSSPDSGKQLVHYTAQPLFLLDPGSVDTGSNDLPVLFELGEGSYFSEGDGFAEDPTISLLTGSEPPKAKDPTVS
# ETV6, sequence (P41212 whole entry): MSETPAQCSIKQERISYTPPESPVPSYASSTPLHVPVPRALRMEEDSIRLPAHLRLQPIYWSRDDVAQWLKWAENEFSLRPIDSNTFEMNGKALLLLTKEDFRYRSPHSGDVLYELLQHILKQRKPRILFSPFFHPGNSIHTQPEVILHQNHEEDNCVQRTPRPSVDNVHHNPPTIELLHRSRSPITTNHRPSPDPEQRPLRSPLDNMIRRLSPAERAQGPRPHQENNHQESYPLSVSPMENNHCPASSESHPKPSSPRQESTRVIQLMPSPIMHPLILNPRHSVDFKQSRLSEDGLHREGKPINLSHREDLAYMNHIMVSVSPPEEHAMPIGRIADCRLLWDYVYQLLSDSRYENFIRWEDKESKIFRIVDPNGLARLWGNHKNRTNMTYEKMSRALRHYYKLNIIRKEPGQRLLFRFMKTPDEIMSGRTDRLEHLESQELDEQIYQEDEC
# ETV5, sequence (P41161 whole entry): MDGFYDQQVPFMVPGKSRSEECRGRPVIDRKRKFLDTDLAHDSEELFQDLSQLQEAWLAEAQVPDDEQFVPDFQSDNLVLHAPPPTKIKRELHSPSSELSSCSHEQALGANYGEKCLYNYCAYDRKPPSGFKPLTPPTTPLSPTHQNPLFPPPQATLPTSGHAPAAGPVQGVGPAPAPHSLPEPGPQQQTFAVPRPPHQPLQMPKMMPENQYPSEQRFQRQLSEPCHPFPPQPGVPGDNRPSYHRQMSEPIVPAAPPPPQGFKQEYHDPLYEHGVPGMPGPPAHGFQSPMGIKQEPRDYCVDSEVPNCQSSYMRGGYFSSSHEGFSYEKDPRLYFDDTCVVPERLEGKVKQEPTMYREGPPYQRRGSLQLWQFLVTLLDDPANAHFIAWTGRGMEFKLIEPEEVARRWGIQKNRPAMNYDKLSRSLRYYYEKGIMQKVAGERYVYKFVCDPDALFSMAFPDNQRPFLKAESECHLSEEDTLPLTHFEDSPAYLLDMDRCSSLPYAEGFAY
# ELF4, sequence (Q99607 whole entry): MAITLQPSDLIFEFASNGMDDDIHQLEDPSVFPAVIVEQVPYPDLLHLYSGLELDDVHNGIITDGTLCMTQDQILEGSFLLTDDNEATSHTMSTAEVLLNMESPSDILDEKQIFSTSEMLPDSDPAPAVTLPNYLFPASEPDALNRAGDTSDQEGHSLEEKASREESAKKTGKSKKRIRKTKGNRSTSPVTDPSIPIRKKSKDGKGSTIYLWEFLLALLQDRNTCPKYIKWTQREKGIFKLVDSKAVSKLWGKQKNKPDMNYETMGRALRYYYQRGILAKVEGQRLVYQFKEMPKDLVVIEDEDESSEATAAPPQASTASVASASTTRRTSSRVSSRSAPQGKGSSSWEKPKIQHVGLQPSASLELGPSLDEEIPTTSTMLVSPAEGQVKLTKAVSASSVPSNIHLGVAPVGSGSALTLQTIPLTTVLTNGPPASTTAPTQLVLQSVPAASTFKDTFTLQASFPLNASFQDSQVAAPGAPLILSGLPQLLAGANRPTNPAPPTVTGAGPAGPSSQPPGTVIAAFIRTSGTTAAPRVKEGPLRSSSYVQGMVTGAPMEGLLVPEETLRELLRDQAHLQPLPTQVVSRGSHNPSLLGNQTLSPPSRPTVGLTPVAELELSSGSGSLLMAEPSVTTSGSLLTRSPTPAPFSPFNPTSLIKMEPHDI
# ETV1, sequence (P50549 whole entry): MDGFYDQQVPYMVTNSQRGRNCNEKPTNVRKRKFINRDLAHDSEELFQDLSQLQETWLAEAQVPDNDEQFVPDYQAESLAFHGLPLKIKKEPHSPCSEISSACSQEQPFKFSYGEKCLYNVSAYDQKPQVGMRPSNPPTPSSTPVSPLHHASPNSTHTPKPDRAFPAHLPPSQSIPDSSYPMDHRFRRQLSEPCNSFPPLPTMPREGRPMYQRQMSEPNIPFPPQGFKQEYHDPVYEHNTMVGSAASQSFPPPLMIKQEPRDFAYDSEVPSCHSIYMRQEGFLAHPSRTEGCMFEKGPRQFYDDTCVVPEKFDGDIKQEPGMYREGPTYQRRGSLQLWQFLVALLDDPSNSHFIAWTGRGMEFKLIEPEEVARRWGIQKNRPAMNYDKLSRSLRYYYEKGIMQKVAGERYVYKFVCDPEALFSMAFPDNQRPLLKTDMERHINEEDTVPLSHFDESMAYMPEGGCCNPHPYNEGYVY
# CRX, sequence (O43186 whole entry): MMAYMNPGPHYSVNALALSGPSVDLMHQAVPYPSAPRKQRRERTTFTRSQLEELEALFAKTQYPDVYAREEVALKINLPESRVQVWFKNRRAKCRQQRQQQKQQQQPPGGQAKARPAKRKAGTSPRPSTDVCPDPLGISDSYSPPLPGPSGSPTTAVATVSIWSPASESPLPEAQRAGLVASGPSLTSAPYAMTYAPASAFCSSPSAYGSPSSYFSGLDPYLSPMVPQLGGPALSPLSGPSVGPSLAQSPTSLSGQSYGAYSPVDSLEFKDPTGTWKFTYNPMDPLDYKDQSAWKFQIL
sequence,measurement,setting,value
CCTAAC,binding signal,FEV,"1.38 fold enrichment (6-mer frequency, TF over GST control)"
same,binding signal,ETV5,"1.42 fold enrichment (6-mer frequency, TF over GST control)"
same,binding signal,HSF1,"1.19 fold enrichment (6-mer frequency, TF over GST control)"
same,binding signal,SPIC,"1.49 fold enrichment (6-mer frequency, TF over GST control)"
same,binding signal,ELF4,"1.53 fold enrichment (6-mer frequency, TF over GST control)"
same,binding signal,ELK4,"1.36 fold enrichment (6-mer frequency, TF over GST control)"
same,binding signal,ETV2,"1.41 fold enrichment (6-mer frequency, TF over GST control)"
same,binding signal,ELF3,"1.51 fold enrichment (6-mer frequency, TF over GST control)"
same,binding signal,CRX,"1.25 fold enrichment (6-mer frequency, TF over GST control)"
same,binding signal,ETV1,"1.35 fold enrichment (6-mer frequency, TF over GST control)"
same,binding signal,ERF,"1.53 fold enrichment (6-mer frequency, TF over GST control)"
same,binding signal,ETV3L,"1.45 fold enrichment (6-mer frequency, TF over GST control)"
same,binding signal,ETS2,"1.38 fold enrichment (6-mer frequency, TF over GST control)"
same,binding signal,SPDEF,"1.41 fold enrichment (6-mer frequency, TF over GST control)"
same,binding signal,ETV7,"1.25 fold enrichment (6-mer frequency, TF over GST control)"
same,binding signal,ELF5,"1.39 fold enrichment (6-mer frequency, TF over GST control)"
same,binding signal,ETV3,"1.32 fold enrichment (6-mer frequency, TF over GST control)"
same,binding signal,ETV6,"1.3 fold enrichment (6-mer frequency, TF over GST control)"
